Sampled rows, rich in hits. Any-hit rate of the full collection: about 5.8%.
12-LOX inh: blocks human arachidonate 12S-lipoxygenase; P18054; purified 12hLO, xylenol orange hydroperoxide absorbance; Potency, µM (highest dose often 108 µM), actives largely listed as inhibitors; 1.1% of 580,000 active
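Hydroperoxide product was detected by ferrous iron/xylenol orange as the 573 to 405 nm absorbance ratio. Arachidonic acid at 40 uM (final) was turned over for 30 min at room temperature by 150 nM human 12hLO, pH 7.0 Hepes buffer, after 15 min compound preincubation.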
MCF10A rereplic: induces DNA re-replication in MCF 10a normal breast cells. 2.9% of 350,000 active. MCF 10A DNA re-replication, Hoechst nuclear intensity, 48 h. Potency, µM (highest dose often 46.1 µM), actives largely listed as activators; further: nearly all actives have a fitted effect of over 50% in size
KB-3-1 cytotox: kills parental KB-3-1 adenocarcinoma cells; AID 1347075; 1.4% of 400,000 active; Potency, µM (titrated, usually from 46.1 µM), actives largely listed as cytotoxic; KB-3-1 viability, CellTiter-Glo ATP luminescence, 72 h; further: nearly all actives have a fitted effect of over 60% in size
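72 h, 37 °C compound treatment of KB-3-1 parental cells; CellTiter-Glo added, 10 min, luminescence read. Data corrected against DMSO-only plates and normalized before curve fitting.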
SW480 rerep: inducers of DNA re-replication in SW480 colon cancer cells; SW480 DNA re-replication, Hoechst DNA content imaging, 48 h; Potency, µM (top dose mostly 46.1 µM), usual class: activators; 1.8% of 340,000 active; AID 624297; further: nearly all actives have a fitted effect of over 55% in size
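Image-based read-out: total Hoechst fluorescence of nuclei (405 nm excitation, 500-530 nm emission), with hits raising the fraction of high-intensity nuclei. SW480 colon cells incubated 48 hr with compounds at 37 C.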
PINK1 modulator: changes PINK1 expression. AID 624263. 0.2% of 410,000 active. PINK1 immunofluorescence, high-content cytometry, 24 h. Potency, µM (titrated, usually from 76.6 µM), hits mostly activators; active means well fitted activation curve with a large enough effect; inconclusive means small, poorly fitted or top-dose-only effect; cell line not stated here; further: nearly all actives have a fitted effect of over 65% in size
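Decision-based qHTS: stable cells, 24 h exposure to five compound concentrations, CCCP as control. Fixed cells stained for PINK1 plus nuclear, mitochondrial and cell markers, cytometer read.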
KB-V1 cytotox: kills drug-selected multidrug resistant KB-V1 cells. KB-V1 MDR cells viability, CellTiter-Glo, 72 h. Potency, µM (doses to about 46.1 µM), actives largely listed as cytotoxic. 3.4% of 400,000 active; further: nearly all actives have a fitted effect of over 60% in size
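Drug-selected KB-V1 cells, grown in DMEM lacking phenol red with 10% FBS, receive compound titrations; after three days at 37 degrees C, surviving cell ATP is quantified by CellTiter-Glo luminescence and responses normalized and curve-fitted.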
Numbers stand for hits; n = inactive; u = inconclusive; x = not tested or not shown; [ ] = remark or other dose. Unless noted, the call rests on the fitted dose curve; in most records, active means well fitted curve in the direction sought with a large enough effect; inconclusive means small, poorly fitted or top-dose-only effect, or another doubt; inactive means no such curve, though single readings can be large; an effect the other way counts as inactive or inconclusive.

SMILES | 12-LOX inh | MCF10A rereplic | KB-3-1 cytotox | SW480 rerep | PINK1 modulator | KB-V1 cytotox
Cc1cccc(NNC(=S)Nc2ccccc2)c1 | u | x | n | x | n | n
COc1ccc(CCNC(=O)c2ccc(Br)cc2)cc1 | n | n | n | n | n | n
CC(O)CNc1ncnc2cc(-c3ccc(F)cc3)sc12 (stereo unspecified) | n | 13µM | n | u | n | u
COc1cccc(N2CCN(CC(=O)Nc3nc4c(s3)CC(C)CC4)CC2)c1 (stereo unspecified) | n | n | n | n | n | 18µM
COCC1CCCCN1C(=O)c1cc(COc2ccc3ncccc3c2)on1 (stereo unspecified) | n | n | u | n | n | u
COC(=O)Cn1c(=O)c2c(n(Cc3ccccc3)c1=O)N/C(=C/c1ccc(Br)cc1)C2=O | u | 4.6µM | u | u | n | u
Cc1ccc(C(=O)N(CC(=O)NC2CCCC2)Cc2cccs2)s1 | n | n | n | n | n | 5.8µM
Cc1ccc2nc(C3CCCCC3)c(Cc3ccsc3)n2c1 | u | x | u | x | n | 16µM
Cc1ccc(-c2cnc(CCC(=O)NCC(CC(C)C)N3CCOCC3)o2)cc1C (stereo unspecified) | n | x | x | x | x | x
CC1CCCC(NC(=O)CNC(=S)N(Cc2ccccc2)Cc2cccs2)C1C (stereo unspecified) | n | 13µM | n | u | n | u
O=C1c2cnc(-c3cc4ccccc4o3)nc2OCCN1c1ccccc1 | n | x | x | x | x | x
Cc1cccnc1NC(=O)COc1ccc2c(=O)c(Oc3ccccc3)c(C)oc2c1 | n | x | x | x | x | x
COc1ccc(NC(=C(C#N)C#N)C(F)(F)Cl)cc1 | n | x | x | x | x | x
CC(C)Oc1c(I)cc(I)cc1/C=C(\C#N)c1nc2ccccc2[nH]1 | n | x | x | x | x | x
Nc1c(C(=O)Nc2ccc3c(c2)OCCO3)nnn1Cc1ccc(Cl)cc1 | n | n | n | n | n | n
Cc1[nH]n(-c2ccccc2)c(=O)c1N=Nc1ccc2c(c1)OCCO2 | n | n | n | n | n | n
Cc1cc(=O)[nH]c(N=N/C(=N/Nc2ccccc2C)c2ccccc2)n1 | n | n | 4.61µM | 5.17µM | n | n
N/N=C/C(=N\Nc1ccc(Cl)cc1)C(=O)c1ccncc1 | n | n | n | 10µM | n | n
CCNC(=S)NCC12CC3CC(CC(C3)C1)C2 | 40µM | x | x | x | x | x
FC(F)(F)c1ccccc1-c1nc(Nc2ccncc2)c2ccccc2n1 | u | x | x | x | n | x
CC(=O)OC1(C(C)=O)CCC2C3CC(C(F)(F)F)C4=CC(=O)CCC4(C)C3CCC21C (stereo unspecified) | n | n | n | u | n | n
CN(C)S(=O)(=O)c1cccc(NC(=S)Nc2ccc(Cl)cc2Cl)c1 | n | n | n | n | 16µM | u
O=C(Nc1ccc(Cn2cccn2)cc1)c1ccc(COc2ccccc2Br)cc1 | n | u | 9.2µM | u | n | 18µM
COc1ccc(CN[C@H]2CS(=O)(=O)C[C@@H]2S(=O)(=O)c2cccs2)cc1 | n | x | x | x | x | x
CCCn1nc(C(=O)NC(c2ccccc2)c2ccccc2)c2ccccc2c1=O | n | x | x | x | x | x
SMILES | 12-LOX inh | MCF10A rereplic | KB-3-1 cytotox | SW480 rerep | PINK1 modulator | KB-V1 cytotox
O=C(N/N=C/c1cc(Br)cc(Br)c1O)c1cccc(S(=O)(=O)N2CCOCC2)c1 | n | n | u | 0.65µM | n | n
Cc1ccc(/C=C/C(=O)c2c(C)nc3ccccn23)cc1 | n | u | 18µM | u | n | n
CCOc1ccc(Cl)cc1S(=O)(=O)n1cnc2ccccc21 | u | 7.94µM | u | n | n | 4.47µM
CCOC(=O)C1=c2s/c(=C\c3ccncc3)c(=O)n2C(N)=C(C(=O)OC)C1c1ccncc1 (stereo unspecified) | n | n | n | n | n | n
NS(=O)(=O)c1ccc(N2N=C(c3ccccc3)CC2c2ccc(F)cc2)cc1 (stereo unspecified) | n | 20.6µM | n | 20.6µM | n | u
CC(C)(C)n1nnnc1C(c1cc2ccccc2o1)N(Cc1ccccc1)Cc1ccccc1 (stereo unspecified) | n | x | u | x | n | 21µM
CC(NC(=O)Cn1nc(-c2ccc(F)cc2)oc1=O)c1ccccc1 (stereo unspecified) | n | x | x | x | x | x
